An excerpt weighted towards active compounds, which were near 18% of everything screened.
Six1-Eya2 blk: blocks human Six1 binding to Eya2. AlphaScreen GST-Six1/His-Eya2 binding, biochemical; hits give low values. activity change, % (concentration not given with the values). hit rate 0.56% among 360,000. AID 651725; in the data active = activity change below about -65%; inconclusive = mostly about -30% to -63%
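AlphaScreen luminescence read after one hour at 37 °C in darkness. Pin-transferred compounds met GST-Six1 and His-Eya2 protein (5X stock 250 nM/500 nM) plus glutathione donor and Ni-chelate acceptor beads (5X, 50 ug/mL).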
CtBP-E1A blk: blocks the CtBP interaction with E1A; activity change, % (no concentration beside the values); AID 651724; hit rate 0.49% among 340,000; AlphaScreen GST-E1A/His-CtBP binding, 1536-well; hits give low values; in the data active = activity change below about -65%; inconclusive = mostly about -30% to -63%
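AlphaScreen with 125 nM GST-E1A and 125 nM His-CtBP (5X stocks) in Tris pH 8.0, 300 mM NaCl, BSA, Tween 20, TCEP. Compounds preincubated 2 h at 37 deg C, then glutathione donor/nickel acceptor beads added for 1 h at 37 deg C in dark.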
IL-1B inflam inh: inflammasome signaling inhibition, IL-1 beta readout; THP-1 LPS/ATP IL-1B secretion, AlphaLISA, 16 h; hits give low values; activity change, % at 57.5 µM; hit rate 4.7% among 360,000; AID 743279; in the data active = activity change below about -50%; inconclusive = mostly about -30% to -49%
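Secreted IL-1B measured by AlphaLISA bead assay after 16 h compound exposure of THP-1 cells; compounds (final up to 57.5 uM) added 1 h before LPS (250 ng/mL) and ATP (1.25 mM) stimulation; lower signal means less secretion.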
DT40 TDP1 CPT: DT40-hTDP1 cell growth loss with CPT; Potency, µM (doses to about 46.2 µM), for the others: at the top dose activity change, negative = growth inhibition, usual class: inhibitors; hit rate 12% among 420,000; chicken DT40 Tdp1-/-;hTDP1 cells + 20 nM CPT, ATP luminescence, 48 h; also: potency is read from the fitted curve at half-maximal effect; nearly all actives have a fitted effect of over 55% in size
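Chicken DT40 Tdp1-/- cells stably complemented with human TDP1 were seeded at 400 cells/well in medium containing 20 nM camptothecin, exposed to pin-transferred compounds, and grown at 37 °C for at least 48 hr. Viability was read as ATP luminescence.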
DT40 TDP1 no CPT: qHTS for Inhibitors of human tyrosyl-DNA phosphodiesterase 1 (TDP1): qHTS in cells in absence of CPT; DT40 Tdp1-/- hTDP1 cells, no CPT, ATP luminescence, 48 h; hit rate 15% among 420,000; Potency, µM (highest dose often 46.2 µM), for the others: at the highest dose activity change, negative = growth inhibition, hits mostly inhibitors; AID 686978, 2013; also: potency is read from the fitted curve at half-maximal effect; nearly all actives have a fitted effect of over 55% in size
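Camptothecin absent (DMSO only). Human TDP1-complemented DT40 knockout cells, 400 cells/well, 37 °C for minimum 48 hr; ATP measured via CellTiter-Glo, 30 min dark incubation, luminescence.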
TDP1 block: TDP1 (human) enzyme inhibition; Q9NUW8; AID 485290; Potency, µM (titrated, usually from 130 µM), for the others: top-dose activity change, negative = inhibition, usual class: inhibitors; recombinant TDP1, AlphaScreen DNA substrate cleavage; hit rate 0.28% among 350,000; also: potency is read from the fitted curve at half-maximal effect; nearly all actives have a fitted effect of over 40% in size
Target sequence (Q9NUW8 whole entry, looked up): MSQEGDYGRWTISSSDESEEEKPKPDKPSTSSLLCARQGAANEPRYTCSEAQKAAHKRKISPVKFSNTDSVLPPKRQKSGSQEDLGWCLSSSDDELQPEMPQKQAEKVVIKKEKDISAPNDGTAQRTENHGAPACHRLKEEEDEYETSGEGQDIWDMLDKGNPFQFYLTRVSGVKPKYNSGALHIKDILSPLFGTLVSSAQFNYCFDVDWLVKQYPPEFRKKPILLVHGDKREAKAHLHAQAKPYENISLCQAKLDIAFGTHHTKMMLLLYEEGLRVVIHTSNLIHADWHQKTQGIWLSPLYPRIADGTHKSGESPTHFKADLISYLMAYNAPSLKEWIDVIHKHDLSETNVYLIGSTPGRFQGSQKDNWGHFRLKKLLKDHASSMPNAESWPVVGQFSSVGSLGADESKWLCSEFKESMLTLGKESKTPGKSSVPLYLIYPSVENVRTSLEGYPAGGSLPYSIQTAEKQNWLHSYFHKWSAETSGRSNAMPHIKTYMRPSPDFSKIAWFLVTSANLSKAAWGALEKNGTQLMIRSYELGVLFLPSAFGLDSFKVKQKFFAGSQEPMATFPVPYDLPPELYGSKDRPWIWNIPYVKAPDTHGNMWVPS
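Steps: enzyme plus compound, 15 min RT; add biotin/phosphotyrosine-FITC oligonucleotide (15 nM final), react 5 min; add donor/acceptor beads (10 ug/ml final), 10 min; read AlphaScreen. Tdp1 at 1 nM final.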
Active calls of the source: *; ? = inconclusive; · = no result shown; [ ] = another dose, or the depositor's remark. Unless noted, calls follow the shape of the dose curve; as a rule, active = well fitted curve in the direction sought with a large enough effect; inconclusive = small, poorly fitted or top-dose-only effect, or another doubt; inactive = no such curve, though single readings can be large; an effect the other way counts as inactive or inconclusive. % is scaled to controls: 0 for no effect and ±100 for the full control effect.

SMILES	Six1-Eya2 blk	CtBP-E1A blk	IL-1B inflam inh	DT40 TDP1 CPT	DT40 TDP1 no CPT	TDP1 block
COc1cccc(CNCCO)c1OCc1ccc(Cl)cc1	7.2	-1.4	-4.4	?	-29.8%	3.7%
CCOC(=O)c1c(C)n(C)c2ccc(O)cc12	·	·	·	-0.8%	-24.6%	5.2%
Cc1cc(N2CCN(c3ccccc3)CC2)nc(NCc2ccccc2)n1	-3.9	-8.7	20.1	20.6µM*	16.4µM*	1.9%
O=C(O)c1ccccc1C(=O)Nc1cc(-c2ccccc2)[nH]n1	5.9	-0.4	0.2	12.5%	-13.4%	·
CC(Nc1nc(-c2ccncc2)nc2ccccc12)c1ccccc1 (stereo unspecified)	-6.9	1.6	74.4	18.4µM*	18.4µM*	·
O=C(Nc1nc(-c2ccc(Cl)cc2)cs1)C1CCCO1 (stereo unspecified)	3.6	7.7	-69.5*	?	23.1µM*	-1.2%
CCOc1ccc(-c2csc(NNC3=NCCCCC3)n2)cc1	-4.1	·	-102.5*	10.3µM*	20.6µM*	9.5%
Oc1ccc(NCc2ccccc2OCc2ccccc2Cl)cc1	·	·	·	14.6µM*	5.17µM*	6.3%
O=C(CCNC(=O)C1CCN(S(=O)(=O)c2ccccc2)CC1)NCc1ccccc1Cl	-7.1	3.7	0.5	4.9%	8.7%	-0.3%
CCCC(NC(=O)CCc1c(C)c2cc3c(-c4ccccc4)coc3cc2oc1=O)C(=O)O (stereo unspecified)	-17.1	-67.8*	30.8	-10.4%	11.3%	·
CCOC(=O)c1ccc(NC(=O)CC(C)n2nc(C)cc2C)cc1 (stereo unspecified)	·	·	·	?	?	4.5%
CCc1nc(SC)[nH]c(=O)c1C	-1.0	2.0	41.4	-3.6%	4.5%	2.9%
CCOC(=O)[C@]12CCCC=C1N(Cc1ccco1)C(=O)[C@H](CC(=O)NCc1cccs1)C2	0.1	0.4	-11.6	?	25.9µM*	·
O=C(Nc1ccccn1)c1ccccc1	10.6	3.0	-3.3	4.4%	-3.7%	·
Cc1ccc(-n2ncc3c2CCCC3NC(=O)c2ocnc2C)cc1C (stereo unspecified)	6.9	2.5	-2.7	10.3µM*	7.31µM*	-2.6%[56.1 µM]
Cc1ccccc1Nc1cc(C(=O)NC2CCCC2)c2ccccc2n1	·	·	·	-26.5%	-18.7%	2.3%
C=CCn1c(Oc2cc(C)ccc2C)nc2c1c(=O)n(C)c(=O)n2C	-5.8	4.8	-0.7	14.6µM*	16.4µM*	3.3%
Nc1ccc(CC(N)c2csc(Nc3nncc4ccccc34)n2)cc1 (stereo unspecified)	-7.2	-15.4	?	?	?	·
O=S(=O)(c1cccc(Cl)c1)c1nnn2c1nc(NC1CCCCCC1)c1sccc12	·	·	·	?	?	5.1%
Fc1ccc(Nc2nc(NCc3ccco3)nc3nccnc23)cc1	·	·	·	-25.0%	-28.8%	0.3%
O=C(CCS(=O)(=O)c1ccc(Br)cc1)N1CCN(c2ccc(Cl)cc2)CC1	0.5	11.0	7.7	?	14.6µM*	1.0%
COCCNC(=O)C1Cc2c(ccc3ccccc23)O1 (stereo unspecified)	-2.2	2.7	19.8	2.0%	-7.5%	2.7%
CCc1ccc2ncc(S(=O)(=O)c3ccc(C)c(C)c3)c(N3CCCC3)c2c1	0.8	-3.2	-25.5	23.1µM*	14.6µM*	-1.9%
COC(=O)N1CCCCC1c1cc(C(=O)NCc2ccccc2)no1 (stereo unspecified)	2.8	2.4	22.4	-6.9%	-0.1%	·
COc1ccc(C(=O)NCCCC2CCCC2)cc1OC1CCN(C(C)C)CC1	-0.8	2.6	-21.7	16.4µM*	16.4µM*	·
SMILES	Six1-Eya2 blk	CtBP-E1A blk	IL-1B inflam inh	DT40 TDP1 CPT	DT40 TDP1 no CPT	TDP1 block
Cc1ccc(OCc2cc(C(=O)N(C)CCc3ccccn3)no2)cn1	2.8	5.7	0.0	-32.6%	-25.2%	3.3%
Cc1noc(C)c1COC(=O)c1cc(C)n(-c2ccccc2)c1C	-16.6	-21.6	?	?	20.6µM*	11.4%
O=C(Nc1ccc(Br)cc1F)N1CCC2(CC1)Oc1ccccc1C(=O)N2Cc1ccccc1F	·	·	·	?	16.4µM*	0.0%
COc1ccccc1NC(=O)c1nc(SCc2ccc(F)cc2)ncc1Cl	·	·	·	-20.1%	-9.9%	2.3%
C=CCNc1nc(=S)[nH]c2cc(OC)c(OC)cc12	-82.5*	-73.5*	-23.1	-10.9%	-34.9%	-7.5%
COc1ccc(N2CCN(C(=O)CCCn3c(=S)[nH]c4cc5c(cc4c3=O)OCO5)CC2)cc1	-19.6	-4.6	-16.0	-20.0%	-5.9%	4.1%
Cc1c(C)n(C(=O)CSc2ncn[nH]2)c2ccccc12	-3.4	-1.1	-12.2	-22.2%	-12.9%	-2.2%
COP1(=O)CC(O)C(O)C(COCc2ccccc2)O1 (stereo unspecified)	·	·	·	·	·	7.4%
COc1ccc(Cl)cc1NC(=O)N1CCC2(CC1)Oc1ccccc1C(=O)N2Cc1ccc(F)cc1	·	·	·	?	?	-2.9%
CCN(C(=O)CN1C(=O)NC(c2ccccc2)(c2ccc(C)c(C)c2)C1=O)C1CCCCC1 (stereo unspecified)	-7.7	-9.4	0.0	16.4µM*	?	0.9%
Cc1c(Br)c([N+](=O)[O-])nn1CC(=O)NCc1ccccn1	4.8	10.5	0.0	-9.5%	-7.5%	1.0%
Cc1ccc2c(CC(=O)N(Cc3ccc(N(C)C)cc3)Cc3ccco3)coc2c1C	·	·	·	16.4µM*	18.4µM*	14.7%
CCC(C)[C@H]1CNC(=O)C(=O)N1CCCCC1CCCCC1 (stereo partly specified)	26.3	-24.5	-2.2	-24.2%	-27.5%	·
CCC1CN(Cc2cn[nH]c2-c2ccccc2)Cc2cc(OC)ccc2O1 (stereo unspecified)	·	·	·	-7.4%[9.04 µM]	18.4µM*	·
COc1ccc(CCNC(=O)c2ccc(CNc3c(N4CCOCC4)c(=O)c3=O)cc2)cc1OC	11.1	-0.2	-7.9	15.7%	-14.3%	4.1%

Assay outcomes deposited in PubChem BioAssay by National Center for Advancing Translational Sciences (NCATS).
